# Experimental data taken from PubChem BioAssay AID1159580 (chemical genetic matrix, 2015).
# “And” between values parts separate entries of the source, which are not always exact repeats. Identical values can stand only once. The campaign covered roughly 5,500 compounds. About 2,000 (36%) were called active. Roughly 18% stayed inconclusive and do not appear here. No stated cut-off is given here; in the data, active means normalized growth mostly below about 0.91 (no sharp cut-off); inconclusive means no clear call, values can overlap the other calls; inactive means mostly above about 0.92. Some of the results follow.
# Assay: chemical genetic growth profiling, strain panel (AID 1159580);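 further: tested at 20 µM; growth read once vehicle control cultures reached saturation at 30 °C; 1 = growth at the plate median or of vehicle wells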
# Details: S. cerevisiae deletion strains, growth OD
compound,measurement,setting,value
CCOc1cccc(C(=O)c2ccc(O)c(O)c2O)c1,normalized growth,"locus YAL021C, strain ccr4, stronger effect = lower value",0.601 (active)
same,normalized growth,"locus YAL026C, strain drs2, stronger effect = lower value",0.813 (active)
same,normalized growth,"locus YAL030W, strain snc1, stronger effect = lower value",0.928 (active)
same,normalized growth,"locus YBL061C, strain skt5, stronger effect = lower value",0.888 (active)
same,normalized growth,"locus YBR009C, strain hhf1, stronger effect = lower value",0.879 (active)
same,normalized growth,"locus YBR021W, strain FUR4, stronger effect = lower value",0.898 (inactive)
same,normalized growth,"locus YBR023C, strain chs3, stronger effect = lower value",0.806 (active)
same,normalized growth,"locus YBR171W, strain sec66, stronger effect = lower value",0.918 (inactive)
same,normalized growth,"locus YBR229C, strain ROT2, stronger effect = lower value",0.938 (inactive)
same,normalized growth,"locus YBR231C, strain swc5, stronger effect = lower value",0.783 (active)
same,normalized growth,"locus YBR279W, strain paf1, stronger effect = lower value",0.933 (inactive)
same,normalized growth,"locus YCL011C, strain gbp2, stronger effect = lower value",0.941 (inactive)
same,normalized growth,"locus YCL016C, strain dcc1, stronger effect = lower value",0.963 (inactive)
same,normalized growth,"locus YCL029C, strain bik1, stronger effect = lower value",0.776 (active)
same,normalized growth,"locus YCL061C, strain MRC1, stronger effect = lower value",0.933 (inactive)
same,normalized growth,"locus YCL069W, strain vba3, stronger effect = lower value",0.975 (inactive)
same,normalized growth,"locus YCR088W, strain abp1, stronger effect = lower value",0.969 (inactive)
same,normalized growth,"locus YDL005C, strain med2, stronger effect = lower value",0.974 (inactive)
same,normalized growth,"locus YDL035C, strain GPR1, stronger effect = lower value",0.804 (active)
same,normalized growth,"locus YDL040C, strain nat1, stronger effect = lower value",0.963 (inactive)
same,normalized growth,"locus YDL074C, strain BRE1, stronger effect = lower value",0.67 (active)
same,normalized growth,"locus YDL101C, strain DUN1, stronger effect = lower value",0.752 (active)
same,normalized growth,"locus YDL185W, strain tfp1, stronger effect = lower value",0.586 (active)
same,normalized growth,"locus YDL192W, strain arf1, stronger effect = lower value",0.815 (active)
same,normalized growth,"locus YDR001C, strain nth1, stronger effect = lower value",0.955 (inactive)
same,normalized growth,"locus YDR069C, strain doa4, stronger effect = lower value",0.566 (active)
same,normalized growth,"locus YDR101C, strain arx1, stronger effect = lower value",0.889 (active)
same,normalized growth,"locus YDR137W, strain rgp1, stronger effect = lower value",0.643 (active)
same,normalized growth,"locus YDR159W, strain sac3, stronger effect = lower value",0.84 (active)
same,normalized growth,"locus YDR162C, strain NBP2, stronger effect = lower value",0.672 (active)
same,normalized growth,"locus YDR195W, strain ref2",0.99 (inactive)
same,normalized growth,"locus YDR297W, strain sur2, stronger effect = lower value",0.916 (active)
same,normalized growth,"locus YDR318W, strain mcm21, stronger effect = lower value",0.877 (active)
same,normalized growth,"locus YDR334W, strain swr1, stronger effect = lower value",0.886 (active)
same,normalized growth,"locus YDR335W, strain msn5, stronger effect = lower value",0.84 (active)
same,normalized growth,"locus YDR388W, stronger effect = lower value",0.923 (active)
same,normalized growth,"locus YDR392W, strain spt3, stronger effect = lower value",0.807 (inactive)
same,normalized growth,"locus YDR502C, strain sam2, stronger effect = lower value",0.791 (active)
same,normalized growth,"locus YEL003W, strain gim4, stronger effect = lower value",0.839 (active)
same,normalized growth,"locus YEL037C, strain rad23, stronger effect = lower value",0.925 (inactive)
same,normalized growth,"locus YEL061C, strain CIN8 (second series), stronger effect = lower value",0.955 (inactive)
same,normalized growth,"locus YER015W, strain faa2, stronger effect = lower value",0.89 (active)
same,normalized growth,"locus YER016W, strain bim1, stronger effect = lower value",0.953 (inactive)
same,normalized growth,"locus YER110C, stronger effect = lower value",0.979 (inactive)
same,normalized growth,"locus YER111C, strain swi4, stronger effect = lower value",0.815 (active)
same,normalized growth,"locus YER155C, strain BEM2 (second series), stronger effect = lower value",0.847 (active)
same,normalized growth,"locus YER155C, strain BEM2, stronger effect = lower value",0.858 (active)
same,normalized growth,"locus YER167W, strain BCK2, stronger effect = lower value",0.909 (inactive)
same,normalized growth,"locus YFR010W, strain ubp6, stronger effect = lower value",0.84 (active)
same,normalized growth,"locus YGL078C, strain dbp3, stronger effect = lower value",0.956 (inactive)
same,normalized growth,"locus YGL086W, strain mad1, stronger effect = lower value",0.782 (active)
same,normalized growth,"locus YGL167C, strain pmr1, stronger effect = lower value",0.935 (inactive)
same,normalized growth,"locus YGL173C, strain kem1, stronger effect = lower value",0.766 (active)
same,normalized growth,"locus YGL227W, strain vid30, stronger effect = lower value",0.984 (inactive)
same,normalized growth,"locus YGL240W, strain doc1, stronger effect = lower value",0.978 (inactive)
same,normalized growth,"locus YGL248W, strain PDE1, stronger effect = lower value",0.792 (active)
same,normalized growth,"locus YGL253W, strain hxk2, stronger effect = lower value",0.901 (active)
same,normalized growth,"locus YGR135W, strain pre9, stronger effect = lower value",0.777 (active)
same,normalized growth,"locus YGR252W, strain gcn5, stronger effect = lower value",0.77 (inactive)
same,normalized growth,"locus YHR013C, strain ard1, stronger effect = lower value",0.81 (active)
same,normalized growth,"locus YHR027C, strain rpn1, stronger effect = lower value",0.83 (active)
same,normalized growth,"locus YHR030C, strain SLT2, stronger effect = lower value",0.978 (inactive)
same,normalized growth,"locus YHR079C, strain IRE1 (second series), stronger effect = lower value",0.859 (active)
same,normalized growth,"locus YHR079C, strain IRE1, stronger effect = lower value",1.02 (inactive)
same,normalized growth,"locus YHR094C, strain hxt1, stronger effect = lower value",0.965 (inactive)
same,normalized growth,"locus YHR129C, strain ARP1, stronger effect = lower value",0.761 (active)
same,normalized growth,"locus YHR142W, strain chs7, stronger effect = lower value",0.776 (active)
same,normalized growth,"locus YHR200W, strain rpn10, stronger effect = lower value",0.859 (active)
same,normalized growth,"locus YIL066C, strain RNR3, stronger effect = lower value",0.8 (active)
same,normalized growth,"locus YIL073C, strain SPO22, stronger effect = lower value",0.654 (active)
same,normalized growth,"locus YIL125W, strain kgd1, stronger effect = lower value",0.951 (inactive)
same,normalized growth,"locus YIR030C, strain dcg1, stronger effect = lower value",0.958 (inactive)
same,normalized growth,"locus YJL092W, strain hpr5, stronger effect = lower value",0.97 (inactive)
same,normalized growth,"locus YJL095W, strain BCK1 (second series), stronger effect = lower value",0.867 (active)
same,normalized growth,"locus YJL095W, strain BCK1, stronger effect = lower value",0.603 (active) and 0.961 (inactive)
same,normalized growth,"locus YJL115W, strain asf1, stronger effect = lower value",0.971 (inactive)
same,normalized growth,"locus YJL129C, strain trk1, stronger effect = lower value",0.936 (inactive)
same,normalized growth,"locus YJL134W, strain LCB3, stronger effect = lower value",0.932 (inactive)
same,normalized growth,"locus YJL154C, strain vps35, stronger effect = lower value",0.959 (inactive)
same,normalized growth,"locus YJL164C, strain tpk1, stronger effect = lower value",0.811 (active)
same,normalized growth,"locus YJL166W, strain qcr8, stronger effect = lower value",0.872 (active)
same,normalized growth,"locus YJL168C, strain set2, stronger effect = lower value",0.964 (inactive)
same,normalized growth,"locus YJL187C, strain SWE1 (second series), stronger effect = lower value",0.42 (active)
same,normalized growth,"locus YJL187C, strain SWE1, stronger effect = lower value",0.895 (active)
same,normalized growth,"locus YJR066W, strain TOR1, stronger effect = lower value",0.981 (inactive)
